Drawing on PubChem BioAssay (NCI), this text covers growth for seven molecules.

Some test systems named below: NCI-H23 lung; NCI-H226 lung; NCI-H322M lung; HOP-62 NSCLC; NCI-H460 lung; HOP-92 NSCLC; NCI-H522 lung; A549/ATCC NSCLC; 786-0 renal; COLO 205 colon; DU-145 prostate; K-562 leukemia; MALME-3M melanoma; MDA-MB-231 breast; RXF 393 renal; SF-268 CNS; SF-295 CNS; SF-539 CNS; UACC-257 melanoma; M14 melanoma.
What all share (test): NCI-60 one-dose screen, 48 h (100 = growth as untreated, 0 = no growth, -100 = all killed)
Common to all, as to details: 10 µM unless noted

SMILES strings stand for the structures. The panel holds about 83,000 compounds, 20% with a hit somewhere; the sample as a whole holds those more often.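 Interpretation: 100, growth as untreated; towards 0, rising growth inhibition; 0, no net growth; 0 to -100, cell death. Compounds scoring below 10 were considered active.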 Unmarked numbers belong to inactive results. Active and inactive are the calls of the source.

With `Brc1cc(-c2cc(-c3ccc4c(c3)OC=CO4)[nH]n2)cs1`, the growth was 79.3% in the test with NCI-H23 lung; 92% in the test with NCI-H226 lung; 91.4% in the test with NCI-H322M lung; 84.7% in the test with HOP-62 NSCLC; 97.8% in the test on NCI-H460 lung; 101% in the test with HOP-92 NSCLC. Besides, the growth in the test on NCI-H522 lung is 81.3%; with A549/ATCC NSCLC it was 93.9%; in the test with 786-0 renal, 106%; with COLO 205 colon, 98.5%; with DU-145 prostate, 95.9%; with K-562 leukemia it was 41.3%. The growth in the test on MALME-3M melanoma is 64%; in the test with MDA-MB-231 breast, 81.2%; with RXF 393 renal it was 93.7%; in the test on SF-268 CNS it was 90.1%; in the test on SF-295 CNS it was 79.1%; with SF-539 CNS, 85.2%. For the same molecule, the growth with UACC-257 melanoma is 101%; in the test on M14 melanoma, 83.3%.

Consider `CCCCSC1=C(Cl)CN(c2ccccc2)C1=O`, for which the growth was 102% in the test with NCI-H23 lung; 102% in the test with NCI-H226 lung; 101% with NCI-H322M lung; 111% in the test with HOP-62 NSCLC; 104% in the test with NCI-H460 lung; 95.7% in the test with HOP-92 NSCLC. Further, the growth in the test on NCI-H522 lung is -9.23% (active); in the test with A549/ATCC NSCLC, 104%; with 786-0 renal it was 108%; in the test on COLO 205 colon, 125%; in the test with DU-145 prostate it was 104%; with K-562 leukemia, 91.6%. Further, the growth is 94.6% in the test on MALME-3M melanoma; 98.2% in the test on MDA-MB-231 breast; 109% in the test on RXF 393 renal; 106% with SF-268 CNS; 98.8% with SF-295 CNS; 97.3% in the test with SF-539 CNS. In addition, the growth in the test on UACC-257 melanoma is 101%; in the test on M14 melanoma, 103%.

Turning to `O=C(CCCCCCNC(=O)C(O)(O)C(F)(F)F)Nc1ccc(-c2ccccc2)cc1`, the growth with NCI-H23 lung was 9.87% (active); with NCI-H226 lung, 39.4%; with NCI-H322M lung, 28.2%; in the test with HOP-62 NSCLC it was -4.5% (active); in the test on NCI-H460 lung it was 7.65% (active); in the test on HOP-92 NSCLC it was -13.6% (active). Moreover, the growth in the test on NCI-H522 lung was -30.9% (active); with A549/ATCC NSCLC it was 8.66% (active); with 786-0 renal, 22.8%; with COLO 205 colon it was -61.9% (active); in the test on DU-145 prostate, 12%; with K-562 leukemia, 9.55% (active). Further, the growth in the test on MALME-3M melanoma is 3.09% (active); in the test on MDA-MB-231 breast, 25%; with RXF 393 renal it was -45% (active); in the test on SF-268 CNS, -4.51% (active); with SF-295 CNS it was -32.1% (active); in the test with SF-539 CNS it was 19.7%. Moreover, the growth is 14.8% in the test on UACC-257 melanoma and 20.7% in the test on M14 melanoma.

For `CC(C)(C)c1cc(NC(=O)Nc2ccc(-c3cn4c5c(sc4n3)CCc3c[nH]cc3-5)cc2)no1`, the growth in the test on NCI-H23 lung was 13.9%; in the test with NCI-H226 lung, 33.9%; in the test on NCI-H322M lung it was 47.6%; with HOP-62 NSCLC, -28.1% (active); with NCI-H460 lung, 4.38% (active); in the test on HOP-92 NSCLC, 23.5%. The growth is 32.4% in the test on NCI-H522 lung; 28.7% in the test on A549/ATCC NSCLC; -29.4% (active) in the test on 786-0 renal; -17.2% (active) in the test with COLO 205 colon; 32.6% with DU-145 prostate; 1.04% (active) with K-562 leukemia. For the same molecule, the growth with MALME-3M melanoma is 0.464% (active); in the test with MDA-MB-231 breast, 30.3%; in the test with RXF 393 renal it was -24.4% (active); in the test on SF-268 CNS it was 32.7%; in the test on SF-295 CNS, -56.5% (active); with SF-539 CNS, -4.46% (active). In addition, the growth in the test on UACC-257 melanoma is 32.3%; in the test with M14 melanoma, 6.95% (active).

Regarding `O=C(CSc1nnc(-c2cccs2)n1-c1ccccc1)Nc1ccccc1`, the growth is 86% with NCI-H23 lung; 64.4% with NCI-H226 lung; 84% in the test with NCI-H322M lung; 46.7% in the test on HOP-62 NSCLC; 81.8% in the test on NCI-H460 lung; 53.3% with HOP-92 NSCLC. For the same molecule, the growth in the test on NCI-H522 lung was 57.7%; with A549/ATCC NSCLC it was 87.7%; in the test with 786-0 renal, 85.1%; with COLO 205 colon, 104%; in the test with DU-145 prostate, 83.3%; in the test with K-562 leukemia, 49.6%. The growth in the test with MALME-3M melanoma was 35.2%; in the test on MDA-MB-231 breast it was 76.4%; in the test on RXF 393 renal it was 59.8%; in the test with SF-268 CNS, 60%; in the test with SF-295 CNS, 90.1%; with SF-539 CNS, 60.7%. Moreover, the growth in the test on UACC-257 melanoma is 85.4%; with M14 melanoma, 88.2%.

Regarding `CCOC(=O)c1cccc(NC2=C(Cl)C(=O)c3nc(C)ccc3C2=O)c1`, the growth is 65.2% with NCI-H23 lung; 89.5% with NCI-H226 lung; 104% with NCI-H322M lung; 112% in the test with HOP-62 NSCLC; 100% with NCI-H460 lung; 108% in the test with HOP-92 NSCLC. The growth in the test with NCI-H522 lung is 88.4%; in the test with A549/ATCC NSCLC, 101%; in the test on 786-0 renal it was 103%; in the test with COLO 205 colon, 120%; in the test on DU-145 prostate, 108%; with K-562 leukemia, 15.6%. Besides, the growth in the test with MALME-3M melanoma was 96.3%; in the test with MDA-MB-231 breast, 89.8%; with RXF 393 renal it was 97.8%; with SF-268 CNS it was 96.2%; in the test on SF-295 CNS it was 113%; with SF-539 CNS, 104%. Besides, the growth was 82% in the test with UACC-257 melanoma and 96.4% in the test on M14 melanoma.

For `CCN1CCN(c2ccc(NC(=O)Nc3ccc4c(ccn4-c4ccnc(C(=O)NC)c4)c3)cc2C(F)(F)F)CC1`, the growth in the test on NCI-H23 lung is 81.8%; in the test on NCI-H226 lung, 92.8%; with NCI-H322M lung, 85.5%; with HOP-62 NSCLC, 79.1%; in the test with NCI-H460 lung, 75.6%; in the test on HOP-92 NSCLC, 84.7%. Moreover, the growth in the test with NCI-H522 lung is 105%; with A549/ATCC NSCLC, 91.3%; in the test with 786-0 renal, 10.3%; with COLO 205 colon, 97.9%; with DU-145 prostate it was 86%; with K-562 leukemia, -9.49% (active). For the same molecule, the growth in the test with MALME-3M melanoma was -65.2% (active); in the test on MDA-MB-231 breast it was 58.1%; in the test with RXF 393 renal it was -30.7% (active); in the test with SF-268 CNS it was 83.9%; in the test with SF-295 CNS, -47.1% (active); with SF-539 CNS, -55.3% (active). Also, the values for the growth in the test with UACC-257 melanoma and in the test on M14 melanoma were 96.7% and 17.9%, respectively.
